Test results: PubChem BioAssay AID651597 (National Center for Advancing Translational Sciences (NCATS), 2012)
Hit rate of the full screen: of about 1,100 compounds, about 390 (35%) were called active. About 30% were inconclusive and are not listed. The call rests on the fitted dose curve; in most records, active means well fitted inhibition curve with a large enough effect; inconclusive means small, poorly fitted or top-dose-only effect; inactive means flat fitted curve, though single readings scatter. The list shows a part of the results. A call without a number means that no potency is given here.

Molecular target: Luciferin 4-monooxygenase (Photinus pyralis) (UniProt P08659)
Assay: qHTS of Nrf2 Activators: Hit Validation in Secondary FLuc Assay; further: nearly all actives have a fitted effect of over 65% in size
Details: firefly luciferase inhibition counter-screen, luminescence; series mostly up to 57.5 µM
How it was run: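 Purified firefly luciferase is tested for inhibition by compounds in the presence of its substrates, ATP and D-luciferin, each at Km. Inhibition marks likely false positives arising from reporter-enzyme stabilization.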
Potency means the concentration at half of the fitted maximal effect.

**Q.** How did the Potency turn out when `O=C(CSc1nnc2c(n1)[nH]c1ccccc12)NCc1ccco1` was run?
**A.** 19 µM (active)

**Q.** `O=C(C=Cc1ccccc1Cl)c1ccccc1` was tested. Which Potency did it give?
**A.** 0.953 µM (active)

**Q.** How did the Potency turn out when `O=[N+]([O-])c1cccc(-c2nnc(-c3ccccc3)o2)c1` was run?
**A.** 2.39 µM (active)

**Q.** Which Potency does the source give for `O=S(=O)(c1ccc(F)cc1)c1snnc1-c1ccccc1` here?
**A.** inactive

**Q.** How did the Potency turn out when `O=C(Cn1cnc2ccccc21)N/N=C/C(Br)=C/c1ccccc1` was run?
**A.** inactive

**Q.** With `N=c1n(CCN2CCOCC2)c2ccccc2n1CC(=O)c1cccc([N+](=O)[O-])c1` as the compound, how does the Potency read?
**A.** inactive

**Q.** `COc1ccc(Cc2c(-c3ccccc3)nc3c4ccccc4ccn23)c(C)c1` was tested. Which Potency did it give?
**A.** 3.01 µM (active)

**Q.** `COc1cccc(-c2nc(-c3ccccc3)no2)c1` was tested. Which Potency did it give?
**A.** 0.151 µM (active)

**Q.** For `Cc1sc(NC(=S)NC(=O)c2ccccc2)c(C#N)c1C`, which Potency is on record?
**A.** 12 µM (active)

**Q.** For `O=C1S/C(=C\C=C\c2ccco2)C(=O)N1c1ccc(O)cc1`, which Potency is on record?
**A.** 9.53 µM (active)

**Q.** With `C(=Cc1cnnc2ccccc12)c1ccccc1` as the compound, how does the Potency read?
**A.** 3.38 µM (active)

**Q.** How did the Potency turn out when `Cc1cc(C)cc(NC(=O)Nc2cccs2)c1` was run?
**A.** 2.39 µM (active)

**Q.** For `COc1cc(OC)c(NC(=O)c2ccco2)cc1Cl`, which Potency is on record?
**A.** inactive

**Q.** How did the Potency turn out when `CS(=O)(=O)c1nc(S(=O)(=O)c2ccc(Cl)cc2)c(N2CCN(CCO)CC2)s1` was run?
**A.** inactive

**Q.** For `Cc1cccc(C)c1NC(=S)NC(=O)c1cccc(Cl)c1`, which Potency is on record?
**A.** inactive

**Q.** Which Potency does the source give for `O=c1nc2c(-c3ccccc3F)n[nH]n2c2ccccc12` here?
**A.** 7.57 µM (active)

**Q.** For `Oc1ccccc1-c1csc(-c2ccccc2)n1`, which Potency is on record?
**A.** 1.69 µM (active)

**Q.** How did the Potency turn out when `CCc1nc(Nc2cccc(F)c2)c2oc3ccccc3c2n1` was run?
**A.** inactive

**Q.** `Cc1nc([N+](=O)[O-])c(Br)n1Cc1ccccc1` was tested. Which Potency did it give?
**A.** inactive

**Q.** How did the Potency turn out when `S=c1[nH]nc(-c2ccc(Cl)cc2)n1/N=C/C=C/c1ccco1` was run?
**A.** 10.7 µM (active)

**Q.** How did the Potency turn out when `Cc1cc(SCC(=O)N/N=C/c2ccco2)nc2ccccc12` was run?
**A.** inactive

**Q.** `CC1Oc2ccccc2OC1C(=O)Nc1ccccn1` (centres undefined) was tested. Which Potency did it give?
**A.** inactive

**Q.** For `CS/C(=C\C(=O)c1ccco1)Nc1ccccc1Cl`, which Potency is on record?
**A.** 2.69 µM (active)

**Q.** Which Potency does the source give for `c1cncc(-c2noc(-c3cccc4ccccc34)n2)c1` here?
**A.** 2.39 µM (active)

**Q.** How did the Potency turn out when `COC(=O)C1=C(C)N(C)C(=O)/C1=C\c1ccco1` was run?
**A.** inactive

**Q.** How did the Potency turn out when `Clc1ccc(C=Cc2ccccn2)c(Cl)c1` was run?
**A.** 0.338 µM (active)

**Q.** How did the Potency turn out when `COc1ccccc1Cc1c(-c2ccco2)nc2c3ccccc3ccn12` was run?
**A.** 0.301 µM (active)

**Q.** Which Potency does the source give for `O=C(CSc1nccc(-c2cccs2)n1)Nc1cccc(Cl)c1` here?
**A.** inactive

**Q.** How did the Potency turn out when `COC(=O)c1sccc1NC(=O)c1ccccc1F` was run?
**A.** inactive

**Q.** For `COc1ccc(Cl)cc1C(=O)NC(=S)Nc1nc(C)cc(C)n1`, which Potency is on record?
**A.** inactive

**Q.** For `NC(=O)N/N=C/c1ccccc1OC(=O)c1ccccc1Br`, which Potency is on record?
**A.** 10.7 µM (active)

**Q.** Which Potency does the source give for `O=c1cc(-c2ccco2)nc(SCc2cccc(Cl)c2)[nH]1` here?
**A.** inactive

**Q.** With `O=C(Nc1cccn2ncnc12)c1cccc(C(F)(F)F)c1` as the compound, how does the Potency read?
**A.** inactive

**Q.** Which Potency does the source give for `O=C(NN/C(=N/S(=O)(=O)c1ccc(Cl)cc1)c1ccccc1)c1cccc(Cl)c1` here?
**A.** 3.01 µM (active)

**Q.** For `Cc1ccc2[nH]c(=O)c3cc(C(=O)N(C)Cc4ccco4)sc3c2c1`, which Potency is on record?
**A.** 12 µM (active)

**Q.** Which Potency does the source give for `COCCNc1ccc(-c2nc(-c3ccco3)no2)cc1[N+](=O)[O-]` here?
**A.** 0.478 µM (active)

**Q.** `Cc1noc(C)c1COc1ccccc1C(=O)NNC(=O)c1ccccc1F` was tested. Which Potency did it give?
**A.** inactive

**Q.** With `C[n+]1c2n(c3ccccc31)N=C(c1ccccc1)CS2` as the compound, how does the Potency read?
**A.** inactive

**Q.** For `CCOC(=O)c1ccccc1N/C=C/C(=O)c1ccccc1`, which Potency is on record?
**A.** 10.7 µM (active)

**Q.** Which Potency does the source give for `Cc1ccc(C(=O)/C=C/c2ccc(-c3ccccc3[N+](=O)[O-])o2)cc1` here?
**A.** 2.69 µM (active)

**Q.** For `Oc1ccc(Cl)cc1-c1cc(-c2ccco2)[nH]n1`, which Potency is on record?
**A.** 13.5 µM (active)

**Q.** How did the Potency turn out when `Cc1ccc(C)c(-c2nnc(NC(=O)c3ccc([N+](=O)[O-])o3)o2)c1` was run?
**A.** inactive

**Q.** Which Potency does the source give for `O=C(CSc1nnc(-c2cccnc2)o1)c1cc2ccccc2oc1=O` here?
**A.** inactive

**Q.** `O=C1S/C(=C\C=C\c2ccco2)C(=O)N1c1ccccc1` was tested. Which Potency did it give?
**A.** 6.75 µM (active)

**Q.** With `COc1cc(C=C(c2nc3ccccc3s2)c2nc3ccccc3s2)ccc1O` as the compound, how does the Potency read?
**A.** 12 µM (active)

**Q.** `CN(N=Cc1ccccc1O)c1ccc2ccccc2n1` was tested. Which Potency did it give?
**A.** 0.849 µM (active)

**Q.** For `Cc1c(=O)n(OCc2ccccc2)c2ccccc2[n+]1[O-]`, which Potency is on record?
**A.** inactive

**Q.** `CCN(C(=O)Cn1nnc2sc(-c3ccccc3)cc2c1=O)c1cccc(C)c1` was tested. Which Potency did it give?
**A.** 12 µM (active)

**Q.** Which Potency does the source give for `CCOC(=O)c1ccsc1NC(=O)CCS(=O)(=O)c1ccccc1` here?
**A.** inactive

**Q.** For `Cc1cccc(-c2nnc(-c3cccc4ccccc34)o2)c1`, which Potency is on record?
**A.** 0.675 µM (active)

**Q.** For `Cc1cc(C(=O)Nc2cc(Br)ccc2O)on1`, which Potency is on record?
**A.** inactive

**Q.** `C/C(=N\NC(=O)c1cccc(Br)c1)c1ccccn1` was tested. Which Potency did it give?
**A.** 8.49 µM (active)

**Q.** With `CCCn1nc([N+](=O)[O-])c(C(C#N)c2nc3ccccc3s2)c(Cl)c1=O` (centres undefined) as the compound, how does the Potency read?
**A.** 12 µM (active)

**Q.** Which Potency does the source give for `CC(=NNc1ccc2ccccc2n1)c1ccccc1O` here?
**A.** 0.0169 µM (active)

**Q.** `CCOC(=O)CCn1c(=O)c2cccn2c2cccnc21` was tested. Which Potency did it give?
**A.** inactive

**Q.** With `O=C1c2cccc3cccc(c23)C(=O)N1Cc1ccco1` as the compound, how does the Potency read?
**A.** inactive

**Q.** With `COc1nc2ccc(C)cc2cc1-c1noc(-c2ccccc2)n1` as the compound, how does the Potency read?
**A.** inactive

**Q.** With `COn1c(-c2ccccc2)nc2c1CCc1c-2no[n+]1[O-]` as the compound, how does the Potency read?
**A.** inactive

**Q.** For `CCOc1c(Br)cc(C(N)=O)cc1OCc1ccccc1`, which Potency is on record?
**A.** inactive

**Q.** How did the Potency turn out when `C[C@H]1CCC[C@]2(C)C[C@H]3OC(=O)C(CN4CCCCCC4)[C@H]3C=C12` (some centres undefined) was run?
**A.** inactive

**Q.** How did the Potency turn out when `O=C(N/N=C/c1ccco1)Nc1ccccc1` was run?
**A.** 10.7 µM (active)

**Q.** Which Potency does the source give for `c1ccc(-c2ccc3c(c2)NC(C2Nc4cc(-c5ccccc5)ccc4O2)O3)cc1` (centres undefined) here?
**A.** inactive

**Q.** For `CN1CCN(CCCNC(=O)c2cc3c(=O)n(C)c4ccccc4c3s2)CC1`, which Potency is on record?
**A.** inactive

**Q.** `COCCNC(=O)c1ccc(-n2c(-c3ccccc3)cc3c2CCC(C)C3)cc1` (centres undefined) was tested. Which Potency did it give?
**A.** inactive

**Q.** Which Potency does the source give for `CC(=O)Oc1c(-c2ccco2)oc2ccccc2c1=O` here?
**A.** inactive

**Q.** With `CCn1nc(C)c(Br)c1-c1nc(-c2cccc(C)c2)no1` as the compound, how does the Potency read?
**A.** inactive

**Q.** Which Potency does the source give for `O=[N+]([O-])c1ccc(/C=N/N=C/c2ccc([N+](=O)[O-])o2)o1` here?
**A.** inactive

**Q.** With `CN(C)CCNC(=O)c1cccc2ccc(-c3ccc(-c4ccccc4)cc3)nc12` as the compound, how does the Potency read?
**A.** inactive

**Q.** `CCCNc1ccc(-c2nc(-c3ccco3)no2)cc1[N+](=O)[O-]` was tested. Which Potency did it give?
**A.** 0.169 µM (active)
